These results are taken from PubChem BioAssay (EPA / NIEHS).

Calls of active or inactive are those of the source. The calls were made as follows: active = hit-call score of the fitted dose curve at least 0.9, where 1 is the maximum; inactive = score below 0.9.

Test [1] in a line: ATG_CRE_CIS: Attagene CIS-FACTORIAL HepG2 Assay for human cAMP Responsive Element (CRE) binding protein 3 (AID 2282926). The following applies: HepG2 CRE cis-reporter, Attagene multiplexed mRNA; actives raise or lower the signal. The gist of the method: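 HepG2 cells transiently transfected with cis-element-driven multiple reporter transcription units; CRE reporter mRNA measured 24 h after dosing by RT-PCR, 6-FAM labelling, HpaI digestion and capillary electrophoresis. Bidirectional fit versus DMSO baseline.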

The target of test [2] is CCAAT/enhancer-binding protein beta (Homo sapiens) (UniProt P17676). Description: ATG_C_EBP_CIS: Attagene CIS-FACTORIAL HepG2 Assay for human CCAAT/Enhancer Binding Protein (C/EBP) beta (AID 2282927). The following applies: HepG2 Attagene cis-factorial transcription factor reporter; actives raise or lower the signal. In outline: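 HepG2 transiently transfected with multiplexed reporter units under cis-regulatory promoters reporting endogenous C/EBPb activity. After 24 h exposure, reporter mRNA assayed by RT-PCR, fluorescent labelling, HpaI digestion and capillary electrophoresis; bidirectional fitting versus DMSO.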

A short description of test [3]: ATG_CMV_CIS: Attagene CIS-FACTORIAL HepG2 Assay for human CMV (Internal Marker) (AID 2282928).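 Also: endpoint acts as a background internal control marker rather than a target.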 The following applies: HepG2 CMV promoter reporter, transcription factor profiling; actives raise or lower the signal. The gist of the method:
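HepG2 cells transiently transfected with multiple cis-regulated reporter units; 24 h compound exposure. Reporter mRNA quantified by RT-PCR, 6-FAM primer-extension labeling, HpaI digestion and capillary electrophoresis; bidirectional fitting against DMSO baseline.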

Test [4] can be described thus: ATG_DR4_LXR_CIS: Attagene CIS-FACTORIAL HepG2 Assay for human Liver X Receptor (LXR), DR4 submotif (AID 2282929). The following applies: HepG2 Attagene DR4 cis-reporter, mRNA transcription; actives raise or lower the signal. In outline: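 HepG2 cells were transiently transfected with multiple cis-regulated reporter units and dosed for 24 hours. The DR4 reporter mRNA was quantified by RT-PCR, 6-FAM labelling and capillary electrophoresis. Bidirectional fits used DMSO as baseline.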

For test [5], the target named is Aryl hydrocarbon receptor (Homo sapiens) (UniProt P35869). Description: ATG_Ahr_CIS: Attagene CIS-FACTORIAL HepG2 Assay for human Aryl Hydrocarbon Receptor (Ahr) (AID 2282930). The note with it: HepG2 AhR cis-factorial reporter transcription; actives raise or lower the signal. The gist of the method:
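HepG2 cells transiently transfected with cis-element-driven multiplexed reporter units; endogenous AhR activity read as reporter mRNA 24 h after dosing, via RT-PCR, 6-FAM labelling, HpaI digestion and capillary electrophoresis. Bidirectional fit relative to DMSO.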

The nature of test [6]: ATG_AP_1_CIS: Attagene CIS-FACTORIAL HepG2 Assay for human Activator Protein 1 (AP-1) (AID 2282931). The note with it: HepG2 Attagene cis-factorial AP-1 reporter mRNA; actives raise or lower the signal. The gist of the method:
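HepG2 cells transiently transfected with cis-element-driven reporter transcription units, dosed for 24 hours. Reporter mRNA measured by RT-PCR, 6-FAM labelling, HpaI digestion and capillary electrophoresis. Bidirectional fitting against DMSO baseline.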

Test [7] can be described thus: ATG_AP_2_CIS: Attagene CIS-FACTORIAL HepG2 Assay for human Activator Protein 2 (AP-2) (AID 2282932). The following applies: HepG2 AP-2 cis-reporter, Attagene transcription factor profiling; actives raise or lower the signal. The gist of the method: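 Multiplexed mRNA reporter assay in HepG2: cis-regulated units report endogenous factor activity after 24 h treatment. Fluorescence from capillary electrophoresis of RT-PCR products gives the signal, with DMSO as baseline.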

Test [8] is described as follows: ATG_BRE_CIS: Attagene CIS-FACTORIAL HepG2 Assay for human Bone Morphogenetic Protein (BMP) Response Element (BRE) (AID 2282933). The following applies: HepG2 BMP response element reporter, Attagene transcription factor profiling; actives raise or lower the signal. The gist of the method: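 After a 24 h chemical treatment, transiently transfected HepG2 cells were lysed for RNA; reporter transcripts were quantified by fluorescent RT-PCR and capillary electrophoresis, normalised to DMSO.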

Test [9] deals with Retinoic acid receptor alpha (Homo sapiens) (UniProt P10276). The test can be described thus: ATG_DR5_RAR_CIS: Attagene CIS-FACTORIAL HepG2 Assay for human Retinoic Acid Receptor Alpha (RARE), DR5 submotif (AID 2282934).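 As to AC50: reporter responds to endogenous RAR alpha beta and gamma in HepG2 not RARA alone.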 The following applies: HepG2 Attagene cis-factorial RARE DR5 reporter, mRNA; actives raise or lower the signal. In outline:
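HepG2 cells transiently transfected with multiplexed reporter units; DR5 cis-element drives reporter through endogenous transcription factors. After 24 h dosing, reporter mRNA quantified by RT-PCR, fluorescent labeling, HpaI digestion and capillary electrophoresis; bidirectional fitting versus DMSO.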

In test [10] the target is Transcription factor E2F1 (Homo sapiens) (UniProt Q01094). Description: ATG_E2F_CIS: Attagene CIS-FACTORIAL HepG2 Assay for human E2F Transcription Factor 1 (AID 2282935). The note with it: HepG2 Attagene cis-reporter, E2F reporter RNA transcripts; actives raise or lower the signal. In outline:
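Measures reporter transcript levels via RT-PCR with capillary electrophoresis detection in HepG2 cells harboring cis-regulated reporter units; 24 h post-dose; bidirectional curve fitting with DMSO as baseline.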

Retinoic acid receptor alpha (Homo sapiens), sequence (P10276 whole entry, looked up): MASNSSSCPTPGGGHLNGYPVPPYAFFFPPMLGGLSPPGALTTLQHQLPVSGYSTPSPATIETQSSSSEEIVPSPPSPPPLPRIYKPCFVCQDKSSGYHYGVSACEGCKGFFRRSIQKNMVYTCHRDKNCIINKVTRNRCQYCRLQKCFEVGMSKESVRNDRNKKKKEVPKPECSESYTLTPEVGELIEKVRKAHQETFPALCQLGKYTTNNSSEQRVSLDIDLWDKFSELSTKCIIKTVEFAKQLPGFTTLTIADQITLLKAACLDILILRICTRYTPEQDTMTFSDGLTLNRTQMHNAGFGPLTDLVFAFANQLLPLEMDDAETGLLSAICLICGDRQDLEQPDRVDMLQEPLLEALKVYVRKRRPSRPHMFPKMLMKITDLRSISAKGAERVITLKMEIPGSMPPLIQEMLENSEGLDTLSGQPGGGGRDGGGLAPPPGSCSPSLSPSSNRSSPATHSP
Transcription factor E2F1 (Homo sapiens), sequence (Q01094 whole entry, looked up): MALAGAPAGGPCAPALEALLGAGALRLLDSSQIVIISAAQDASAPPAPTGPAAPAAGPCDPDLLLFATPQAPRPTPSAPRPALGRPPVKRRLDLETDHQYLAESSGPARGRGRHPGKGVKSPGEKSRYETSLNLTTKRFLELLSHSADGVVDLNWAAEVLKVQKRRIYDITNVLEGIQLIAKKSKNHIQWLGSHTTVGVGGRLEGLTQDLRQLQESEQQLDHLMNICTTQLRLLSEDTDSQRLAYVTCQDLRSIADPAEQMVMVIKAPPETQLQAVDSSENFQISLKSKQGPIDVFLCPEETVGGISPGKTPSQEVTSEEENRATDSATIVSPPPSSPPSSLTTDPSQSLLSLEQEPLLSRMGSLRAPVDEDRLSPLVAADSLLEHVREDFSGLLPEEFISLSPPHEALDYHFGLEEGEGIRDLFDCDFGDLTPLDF
CCAAT/enhancer-binding protein beta (Homo sapiens), sequence (P17676 whole entry, looked up): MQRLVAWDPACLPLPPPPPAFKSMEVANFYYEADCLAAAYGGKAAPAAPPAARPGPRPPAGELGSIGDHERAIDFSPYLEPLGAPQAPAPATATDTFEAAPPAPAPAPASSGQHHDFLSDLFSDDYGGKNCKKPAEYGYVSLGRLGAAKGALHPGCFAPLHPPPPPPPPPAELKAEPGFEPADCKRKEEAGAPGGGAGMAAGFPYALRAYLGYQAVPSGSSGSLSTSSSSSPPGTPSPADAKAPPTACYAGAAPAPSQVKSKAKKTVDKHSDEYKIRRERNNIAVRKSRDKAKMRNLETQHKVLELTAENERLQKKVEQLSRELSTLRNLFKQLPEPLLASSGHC
Aryl hydrocarbon receptor (Homo sapiens), sequence (P35869 whole entry, looked up): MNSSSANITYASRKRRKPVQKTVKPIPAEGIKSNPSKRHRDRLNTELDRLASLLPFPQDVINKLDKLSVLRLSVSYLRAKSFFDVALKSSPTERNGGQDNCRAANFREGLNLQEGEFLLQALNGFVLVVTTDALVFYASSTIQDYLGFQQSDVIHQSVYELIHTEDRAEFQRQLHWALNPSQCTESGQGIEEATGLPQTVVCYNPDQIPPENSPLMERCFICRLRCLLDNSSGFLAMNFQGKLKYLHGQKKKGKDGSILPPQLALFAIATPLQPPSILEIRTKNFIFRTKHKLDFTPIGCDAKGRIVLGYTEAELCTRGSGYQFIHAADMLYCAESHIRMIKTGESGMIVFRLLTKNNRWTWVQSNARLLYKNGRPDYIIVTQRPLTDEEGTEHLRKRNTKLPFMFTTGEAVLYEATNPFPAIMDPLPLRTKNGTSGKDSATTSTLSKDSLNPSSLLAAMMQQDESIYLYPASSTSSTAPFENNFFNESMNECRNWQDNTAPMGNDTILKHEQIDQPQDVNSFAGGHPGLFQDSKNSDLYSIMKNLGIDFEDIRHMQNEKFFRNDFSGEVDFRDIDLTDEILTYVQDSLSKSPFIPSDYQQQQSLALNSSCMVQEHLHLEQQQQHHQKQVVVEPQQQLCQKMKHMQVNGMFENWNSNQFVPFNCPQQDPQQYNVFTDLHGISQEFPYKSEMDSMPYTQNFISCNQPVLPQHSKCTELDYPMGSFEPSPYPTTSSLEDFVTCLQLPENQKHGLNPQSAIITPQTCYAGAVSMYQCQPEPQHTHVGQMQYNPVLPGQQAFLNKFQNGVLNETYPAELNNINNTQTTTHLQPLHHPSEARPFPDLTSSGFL

For `CCOC(=O)[C@H](C)O`, the result in test [1], in test [2], in [3], in test [4], in test [5] and in test [6] was inactive. Also, the molecule was classed as inactive in test [7], in [8], in test [9] and in test [10].

For the molecule `CC(=O)[C@@]1(O)CC[C@H]2[C@@H]3C[C@H](C)C4=CC(=O)C=C[C@]4(C)[C@@]3(F)[C@@H](O)C[C@@]21C`, the molecule was called inactive in test [1], in [2], in test [3], in test [4], in [5] and in [6]. Further, the call in test [7] and in test [8] was inactive. The AC50 in test [9] is 100 µM (active).

As for `CC(=O)OCC(=O)[C@@]12N=C(C)O[C@@H]1C[C@H]1[C@@H]3CCC4=CC(=O)C=C[C@]4(C)[C@H]3[C@@H](O)C[C@@]12C`, the outcome in test [1], in [2], in test [3], in test [4], in [5] and in test [6] was inactive. The call in test [7], in test [8] and in test [10] was inactive. For the same molecule, the AC50 in [9] is 27.5 µM (active).

For the molecule `Cc1cccc(N(C)C(=S)Oc2ccc3ccccc3c2)c1`, the outcome in test [1], in [2], in test [3], in test [4], in test [5] and in [6] was inactive. In addition, the result in test [7], in [8], in test [9] and in test [10] was inactive.

Regarding `CC(C)(C)c1ccc(N)cc1`, the molecule was called inactive in [1], in [2], in [3], in test [4], in test [5] and in [6]. Also, the result in [7], in [8] and in [9] was inactive.

Consider `Cn1c([N+](=O)[O-])cnc1COC(N)=O`, for which the molecule was called inactive in test [1], in test [2], in [3], in test [4], in [5] and in test [6]. Moreover, the molecule was called inactive in test [7], in test [8], in test [9] and in test [10].

For the molecule `CC(C)(C)C1CCCCC1=O` (stereo unspecified), the molecule was classed as inactive in test [1], in [2], in test [3], in test [4], in [5] and in test [6]. The call in test [7], in test [8], in test [9] and in [10] was inactive.

Take `CN(C)c1ccc(C(=N)c2ccc(N(C)C)cc2)cc1`: the AC50 was 0.399 µM (active) in [1]; 0.871 µM (active) in test [2]; 0.056 µM (active) in test [4]; 0.334 µM (active) in test [5]; 7.22 µM (active) in [8]; 7.38 µM (active) in test [9]. In addition, the molecule was classed as inactive in test [3], in test [6], in test [7] and in test [10].

In the case of `Cc1cccc(N)n1`, the molecule was called inactive in test [1], in test [2], in test [3], in test [4], in test [5] and in test [6]. Moreover, the result in test [7], in [8] and in test [9] was inactive.

In the case of `C=CCOc1c(Br)cc(Br)cc1Br`, the molecule was called inactive in [1], in test [2], in test [4], in test [5], in test [6] and in [7]. In addition, the molecule was classed as inactive in [8], in test [9] and in [10]. Further, the AC50 in test [3] was 35.1 µM (active).

Turning to `c1cc(N(CC2CO2)CC2CO2)ccc1OCC1CO1` (stereo unspecified), the AC50 in [1] is 12.6 µM (active); in test [3] it was 91.5 µM (active); in test [4], 6.98 µM (active); in test [7], 25.8 µM (active); in test [9], 83.1 µM (active). The result in [2], in test [5], in test [6] and in [8] was inactive.

Turning to `CCCCNc1ccc(NCCCC)c2c1C(=O)c1ccccc1C2=O`, the molecule was classed as inactive in test [1], in test [2], in test [3], in test [4], in test [5] and in test [6]. Moreover, the molecule was classed as inactive in test [7], in test [8] and in test [9].

On to `O=C1c2cccc(O)c2C(=O)c2c(O)cc(CO)cc21`, for which the outcome in [1], in test [2], in test [4], in [5], in test [7] and in test [8] was inactive. In test [9], the outcome was inactive. For the same molecule, the AC50 in test [3] was 11.3 µM (active); in [6], 32.5 µM (active).

As for `C=C(C)c1cccc(C(C)(C)N=C=O)c1`, the call in [1], in test [2], in [3], in test [4], in [6] and in test [7] was inactive. For the same molecule, the molecule was called inactive in test [8], in [9] and in [10]. In addition, the AC50 in test [5] is 100 µM (active).

In the case of `CC(C)c1ccc2c(C(C)C)cc(C(C)C)c(S(=O)(=O)O)c2c1`, the call in [1], in test [2], in test [3], in test [4], in test [5] and in test [6] was inactive. The call in test [7], in [8] and in test [9] was inactive.

Turning to `O=S(=O)(Oc1ccc(Cl)cc1Cl)c1ccccc1`, the outcome in test [1], in [2], in test [5], in [6], in test [7] and in test [9] was inactive. Also, the results for the AC50 in [3], in [4] and in test [8] were 46.7 µM (active), 48.8 µM (active) and 61.4 µM (active), respectively.

For the molecule `COC(=O)/C=C/C(C)=C\C=C\C(C)=C\C=C\C=C(C)\C=C\C=C(C)\C=C\C(=O)O`, the molecule was called inactive in test [1], in test [2], in [3], in test [4], in [5] and in test [6]. The call in test [7], in [8] and in test [9] was inactive.

As to `CC(C)(C)c1ccc(OC(=O)c2ccccc2O)cc1`, the molecule was called inactive in [1], in [2], in test [4], in test [5], in test [6] and in [7]. The molecule was classed as inactive in [8], in test [9] and in test [10]. Moreover, in test [3], the AC50 is 34.7 µM (active).

Take `CCCCCCCC/C=C\CCCCCCCC(=O)OCCO`: the AC50 in test [1] is 50 µM (active); in test [2], 69 µM (active); in test [4], 50 µM (active); in test [6], 50 µM (active); in test [9], 59.4 µM (active). Further, the result in [3], in [5], in test [7], in [8] and in test [10] was inactive.

Consider `CCCCCCCCCCCCCCCC[n+]1ccccc1`, for which the AC50 in [1] is 0.873 µM (active); in test [2], 0.852 µM (active); in [3], 33.4 µM (active); in [4] it was 8.64 µM (active); in test [6], 20.4 µM (active); in [7] it was 21 µM (active). Moreover, the AC50 in [9] is 7.8 µM (active). The call in [5], in test [8] and in test [10] was inactive.

Turning to `CCN(Cc1cccc(S(=O)(=O)O)c1)c1ccc(C(=C2C=CC(=[N+](CC)Cc3cccc(S(=O)(=O)[O-])c3)C=C2)c2ccccc2)cc1`, the outcome in test [1], in test [2], in test [3], in [4], in [6] and in test [7] was inactive. Moreover, the outcome in test [8], in [9] and in test [10] was inactive. Besides, in [5], the AC50 was 51.2 µM (active).
